Read-out in assay [1]: Monocyte Chemoattractant Protein-1 (MCP1), CCL2 (gene 6347)
Description: BSK_SAg_MCP1: BioMAP Diversity Plus: SAg Assay for Monocyte Chemoattractant Protein-1 (MCP1) Biomarker Activity (AID 2283090). The settings on record: primary human HUVEC with PBMC; actives raise or lower the signal. The method in brief:
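Values derive from bidirectional fitting of ELISA-measured MCP1 against DMSO controls. Readings were taken 24 h after dosing human vascular endothelial cells co-cultured with peripheral blood mononuclear cells under superantigen stimulation.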

Read-out in assay [2]: E-selectin (Homo sapiens) (UniProt P16581)
Briefly: BSK_SAg_Eselectin: BioMAP Diversity Plus: SAg Assay for Eselectin Biomarker Activity (AID 2283091). Particulars: primary human HUVEC with PBMC; actives raise or lower the signal. The procedure, abridged:
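E-selectin ELISA readout at 24 h post-dosing in human umbilical vein endothelial cell/PBMC co-culture; gain or loss of signal fitted relative to DMSO baseline.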

Read-out in assay [3]: Monokine induced gamma interferon (MIG), CXCL9 (gene 4283)
Briefly: BSK_SAg_MIG: BioMAP Diversity Plus: SAg Assay for Monokine induced gamma interferon (MIG) Biomarker Activity (AID 2283092). The settings on record: primary human HUVEC with PBMC; actives raise or lower the signal. The procedure, abridged:
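ELISA readout of MIG/CXCL9; primary human umbilical vein endothelial cells co-cultured with peripheral blood mononuclear cells; 24 h post-dose; gain/loss fit vs DMSO baseline.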

Assay [4] in a line: BSK_SAg_PBMCCytotoxicity: PBMC Cytotoxicity Assessment in the BioMAP Diversity Plus: SAg Assay (AID 2283093).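 Also: fitted both ways against DMSO so a hit may be loss or gain of signal.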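 As to AC50: PBMC superantigen activated with SEB plus TSST-1 one hour after compound addition.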 Particulars: primary human HUVEC with PBMC. The procedure, abridged: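 PBMC viability by Alamar Blue reduction, fluorescence read at 546/580 nm after 6 h dye exposure. Cells were dosed 1 h before SEB plus TSST-1 activation (20 ng/mL final each), then held 90 h; endothelial/PBMC human co-culture.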

Read-out in assay [5]: Interleukin-8 (IL8), CXCL8 (gene 3576)
Briefly: BSK_SAg_IL8: BioMAP Diversity Plus: SAg Assay for Interleukin-8 (IL8) Biomarker Activity (AID 2283094). The settings on record: primary human HUVEC with PBMC; actives raise or lower the signal. The procedure, abridged:
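ELISA readout of IL-8 from a superantigen-activated endothelial/PBMC primary human co-culture, taken 24 h post-dosing and fitted in both directions against DMSO; parallel SRB total-protein staining flags overt cytotoxicity.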

Assay [6] can be described thus: BSK_SAg_Proliferation: Cell Proliferation Assessment in the BioMAP Diversity Plus: SAg Assay (AID 2283095).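 Also: relative cell number as total protein by SRB absorbance in sub-confluent culture.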 Particulars: primary human HUVEC with PBMC. The procedure, abridged: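 Relative cell number in the endothelial cell/PBMC co-culture was quantified at 96 h by SRB staining (0.1% SRB, 10% TCA fixation, read at 560 nm). Curves were fitted in both directions relative to DMSO baseline.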

The nature of assay [7]: BSK_SAg_SRB: Viability Assessment in the BioMAP Diversity Plus: SAg Assay (AID 2283096).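 Also: cells read one day after compound addition; hits may be either gain or loss of signal compared with DMSO.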 The settings on record: primary human HUVEC with PBMC. The method in brief: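 Compounds were added to a human vascular co-culture of umbilical vein endothelium and PBMC. After 24 h, parallel cultures were fixed with 10% TCA, stained with 0.1% sulforhodamine B and read at 560 nm. Gain or loss of signal was fitted relative to DMSO.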

Assay [8] deals with human CYP19A1, CYP19A1 (gene 1588) (UniProt P11511). Briefly: NVS_ADME_hCYP19A1: NovaScreen (NVS) CYP450-related Enzyme Activity (ADME) Assay for human CYP19A1 (AID 2283098; active = hit-call score of the fitted dose curve at least 0.9, where 1 is the maximum;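 as to AC50: potency for inhibitors seen as loss of fluorescent enzyme signal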). The method in brief:
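Fluorescence intensity read-out; activity taken as signal loss relative to acetonitrile vehicle. Extracted enzyme, specific substrate, no cells, 0.5 h exposure. Duplicate single-point screen at 10 uM, then concentration–response follow-up for actives.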

Assay [9] addresses human CYP1A1, CYP1A1 (gene 1543) (UniProt P04798). Description: NVS_ADME_hCYP1A1: NovaScreen (NVS) CYP450-related Enzyme Activity (ADME) Assay for human CYP1A1 (AID 2283100; active = hit-call score of the fitted dose curve at least 0.9, where 1 is the maximum). The method in brief:
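Read-out: fluorescence intensity from enzymatic turnover of substrate by recombinant CYP1A1, loss of signal indicating inhibition. Incubation 1 h post-dose. Primary single-point 10 uM in duplicate; actives rerun singly with top concentration 20 uM.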

Assay [10] has as its target human CYP2A6, CYP2A6 (gene 1548) (UniProt P11509). Description: NVS_ADME_hCYP2A6: NovaScreen (NVS) CYP450-related Enzyme Activity (ADME) Assay for human CYP2A6 (AID 2283099; active = hit-call score of the fitted dose curve at least 0.9, where 1 is the maximum). The procedure, abridged:
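Insect-cell-expressed human CYP2A6 enzyme activity measured by fluorescence intensity 0.5 hour post-dosing. Compounds screened at 10 uM in duplicate, then hits tested singly in concentration series (max 20 uM); acetonitrile baseline.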

Among the data in PubChem BioAssay (EPA / NIEHS) are outcome and AC50 values, retold here.

Results filed as inconclusive are left out. Activity calls are given as the source filed them. The calls were made as follows, unless noted: active = hit-call score of the fitted dose curve at least 0.9, where 1 is the maximum; inactive = score below 0.9.

Broadly, the AC50 is the concentration at which the activity in the assay is half-maximal.

E-selectin (Homo sapiens), sequence (P16581 whole entry, looked up): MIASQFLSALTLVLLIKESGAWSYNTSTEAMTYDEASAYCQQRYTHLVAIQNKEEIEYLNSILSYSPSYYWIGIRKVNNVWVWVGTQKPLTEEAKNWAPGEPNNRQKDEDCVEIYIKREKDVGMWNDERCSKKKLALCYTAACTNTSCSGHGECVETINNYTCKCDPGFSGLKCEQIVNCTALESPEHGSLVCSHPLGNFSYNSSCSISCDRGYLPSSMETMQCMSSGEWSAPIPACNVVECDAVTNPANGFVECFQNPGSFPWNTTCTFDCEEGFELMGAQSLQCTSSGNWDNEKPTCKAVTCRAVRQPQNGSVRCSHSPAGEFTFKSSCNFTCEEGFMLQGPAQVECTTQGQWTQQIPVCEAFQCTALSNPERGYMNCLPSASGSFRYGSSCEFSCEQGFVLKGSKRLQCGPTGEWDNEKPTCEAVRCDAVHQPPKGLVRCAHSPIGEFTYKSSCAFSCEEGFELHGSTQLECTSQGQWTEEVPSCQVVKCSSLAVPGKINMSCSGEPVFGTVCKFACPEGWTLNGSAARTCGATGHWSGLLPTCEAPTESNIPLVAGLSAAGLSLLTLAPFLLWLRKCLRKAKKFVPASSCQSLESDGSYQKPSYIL
human CYP1A1, CYP1A1 (gene 1543), sequence (P04798 whole entry, looked up): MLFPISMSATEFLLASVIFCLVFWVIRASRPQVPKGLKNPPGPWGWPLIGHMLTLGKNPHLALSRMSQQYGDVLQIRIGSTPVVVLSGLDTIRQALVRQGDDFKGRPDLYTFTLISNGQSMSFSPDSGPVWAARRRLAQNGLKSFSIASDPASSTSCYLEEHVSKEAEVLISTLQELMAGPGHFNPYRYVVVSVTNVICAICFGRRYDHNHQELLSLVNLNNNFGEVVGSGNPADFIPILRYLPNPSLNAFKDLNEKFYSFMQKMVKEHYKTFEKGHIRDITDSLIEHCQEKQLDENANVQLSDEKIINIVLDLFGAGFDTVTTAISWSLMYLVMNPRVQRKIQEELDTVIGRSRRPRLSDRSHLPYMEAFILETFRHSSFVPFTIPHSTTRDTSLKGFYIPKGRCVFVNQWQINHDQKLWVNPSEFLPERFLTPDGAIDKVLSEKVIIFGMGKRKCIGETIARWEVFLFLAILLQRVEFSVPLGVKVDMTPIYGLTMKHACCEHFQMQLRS
human CYP19A1, CYP19A1 (gene 1588), sequence (P11511 whole entry, looked up): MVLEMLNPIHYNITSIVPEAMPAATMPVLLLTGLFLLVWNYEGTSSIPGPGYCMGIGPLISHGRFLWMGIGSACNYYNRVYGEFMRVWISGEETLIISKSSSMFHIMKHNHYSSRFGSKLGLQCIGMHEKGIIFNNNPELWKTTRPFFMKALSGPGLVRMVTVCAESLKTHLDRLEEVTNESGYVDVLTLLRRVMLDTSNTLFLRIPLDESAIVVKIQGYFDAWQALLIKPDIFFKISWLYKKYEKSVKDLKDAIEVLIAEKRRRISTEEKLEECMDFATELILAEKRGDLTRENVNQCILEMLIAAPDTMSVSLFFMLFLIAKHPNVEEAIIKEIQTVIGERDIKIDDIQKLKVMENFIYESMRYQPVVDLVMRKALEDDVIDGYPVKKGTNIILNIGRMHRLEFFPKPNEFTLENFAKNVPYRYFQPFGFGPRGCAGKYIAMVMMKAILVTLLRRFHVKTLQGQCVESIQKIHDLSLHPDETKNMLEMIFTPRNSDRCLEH
human CYP2A6, CYP2A6 (gene 1548), sequence (P11509 whole entry, looked up): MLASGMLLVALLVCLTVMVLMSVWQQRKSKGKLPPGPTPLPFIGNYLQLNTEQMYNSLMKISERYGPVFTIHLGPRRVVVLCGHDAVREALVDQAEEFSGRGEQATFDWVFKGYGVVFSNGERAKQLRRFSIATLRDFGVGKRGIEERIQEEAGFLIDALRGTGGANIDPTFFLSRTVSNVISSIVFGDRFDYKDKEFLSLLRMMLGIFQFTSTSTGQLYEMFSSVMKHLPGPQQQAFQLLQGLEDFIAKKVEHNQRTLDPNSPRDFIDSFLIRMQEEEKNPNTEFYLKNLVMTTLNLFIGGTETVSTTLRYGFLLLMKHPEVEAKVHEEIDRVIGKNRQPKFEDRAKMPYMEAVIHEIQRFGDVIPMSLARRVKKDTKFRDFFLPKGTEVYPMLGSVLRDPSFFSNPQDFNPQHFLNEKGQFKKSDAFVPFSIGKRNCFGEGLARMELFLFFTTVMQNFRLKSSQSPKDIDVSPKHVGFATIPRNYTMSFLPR

Take `Cc1ccn2nc(S(=O)(=O)Nc3c(F)cccc3F)nc2n1`: the outcome in assay [1], in assay [2], in assay [3], in [4], in [5] and in assay [6] was inactive. Further, the outcome in assay [7] was inactive.
In the case of `COc1ccc(C(=CC(=O)N2CCOCC2)c2ccc(Cl)cc2)cc1OC`, the AC50 was 12.8 µM (active) in [1]; 5.93 µM (active) in [2]; 25 µM (active) in assay [3]; 9.07 µM (active) in [4]; 8.93 µM (active) in assay [5]; 12.9 µM (active) in [6]. In addition, the figures for the AC50 in assay [8] and in [9] were 4.42 µM (active) and 6.61 µM (active), respectively. For the same compound, the outcome in assay [7] was inactive.
For `COc1cccc(C(=O)NN(C(=O)c2cc(C)cc(C)c2)C(C)(C)C)c1C`, the outcome in assay [1], in assay [2], in assay [3], in assay [4], in assay [5] and in assay [6] was inactive. Further, the result in [7] was inactive.
As to `CC[C@H](C)[C@H]1O[C@]2(C=C[C@@H]1C)C[C@@H]1C[C@@H](C/C=C(\C)[C@@H](O[C@H]3C[C@H](OC)[C@@H](O[C@H]4C[C@H](OC)[C@@H](NC)[C@H](C)O4)[C@H](C)O3)[C@@H](C)/C=C/C=C3\CO[C@@H]4[C@H](O)C(C)=C[C@@H](C(=O)O1)[C@]34O)O2`, the concentration at half-maximal activity (AC50) was 3.38 µM (active) in assay [1]; 4.95 µM (active) in assay [2]; 8.62 µM (active) in [3]; 2.6 µM (active) in assay [4]; 2.16 µM (active) in [5]; 1.69 µM (active) in assay [6]. Further, the half-maximal activity concentration (AC50) in assay [7] was 5.06 µM (active). In addition, the outcome in assay [8] was inactive.
Consider `C#CC(C)(C)NC(=O)c1cc(Cl)cc(Cl)c1`, for which the outcome in [1], in [2], in assay [3], in [4], in [5] and in assay [6] was inactive. In addition, the result in assay [7] and in assay [8] was inactive. Moreover, the AC50 in assay [9] was 2.56 µM (active).
Turning to `CNc1cnn(-c2cccc(C(F)(F)F)c2)c(=O)c1Cl`, the result in [1], in assay [3], in assay [6], in assay [7] and in assay [8] was inactive. Besides, the AC50 in [2] is 19.2 µM (active); in [4], 7.99 µM (active); in assay [5], 10.9 µM (active); in [9] it was 6.11 µM (active).
In the case of `CSc1nnc(C(C)(C)C)c(=O)n1N`, the outcome in assay [1], in [2], in assay [3], in assay [4], in assay [5] and in assay [7] was inactive.
Take `CC(Oc1cccc(Cl)c1)C(=O)O` (stereo not given): the outcome in assay [1], in [2], in assay [3], in assay [4], in assay [5] and in assay [6] was inactive. Moreover, the result in assay [7] was inactive.
`C[Si](Cn1cncn1)(c1ccc(F)cc1)c1ccc(F)cc1`: the AC50 in [1] is 28.9 µM (active); in [2] it was 19.8 µM (active); in assay [5] it was 16.8 µM (active); in [6], 22.5 µM (active); in [8] it was 3.78 µM (active); in [10], 1.75 µM (active). In addition, the AC50 in assay [9] was 3.27 µM (active). The result in assay [3], in assay [4] and in assay [7] was inactive.
On to `CCC(=NOC/C=C/Cl)C1=C(O)CC(C2CCOCC2)CC1=O` (stereo not given), for which the outcome in assay [1], in assay [2], in assay [3], in assay [4], in assay [5] and in assay [7] was inactive.
For `Nc1nc(N)nc(NC2CC2)n1`, the result in assay [1], in [2], in assay [3], in [4], in assay [5] and in assay [6] was inactive. For the same compound, the result in assay [7] was inactive.
For the compound `CN(C)[C@@H]1C(=O)C(C(N)=O)=C(O)[C@@]2(O)C(=O)C3=C(O)c4c(O)cccc4[C@@](C)(O)[C@H]3[C@H](O)[C@@H]12`, the outcome in assay [1], in assay [2], in assay [3], in assay [4], in [5] and in assay [7] was inactive.
In the case of `CC(C)[C@H](C(=O)O[C@H](C#N)c1cccc(Oc2ccccc2)c1)c1ccc(Cl)cc1`, the outcome in assay [1], in assay [3], in assay [5], in [7] and in [8] was inactive. Moreover, the AC50 in assay [2] is 12.3 µM (active); in assay [4], 4.84 µM (active); in [6], 12 µM (active).
For the compound `CCOP(=S)(OCC)SCCSCC`, the result in assay [1], in assay [2], in assay [3], in assay [4], in [5] and in assay [6] was inactive. Moreover, the outcome in assay [7] was inactive.
Regarding `CC(C)N(C(=O)SCC(Cl)=C(Cl)Cl)C(C)C`, the AC50 in [1] is 31.3 µM (active); in assay [2] it was 31.8 µM (active); in [3], 36.7 µM (active); in assay [4], 36.5 µM (active); in assay [5], 31 µM (active); in assay [6] it was 38 µM (active). Besides, the AC50 in [7] was 31.5 µM (active).
As to `CCOP(=S)(Oc1cnc(C(C)(C)C)nc1)OC(C)C` (stereo not given), the AC50 in assay [1] was 30.7 µM (active); in assay [2], 31.4 µM (active); in [3], 33.3 µM (active); in assay [4] it was 36.7 µM (active); in assay [5] it was 30.3 µM (active); in assay [6], 36.6 µM (active). Moreover, the AC50 in [7] was 34.3 µM (active).
